TDP1 cell CPT: DT40-hTDP1 cell growth loss with CPT; chicken DT40 Tdp1-/-;hTDP1 cells + 20 nM CPT, ATP luminescence, 48 h; Potency, µM (doses to about 46.2 µM), inactives show top-dose activity change, negative = growth inhibition, most hits filed as inhibitors; 12% of 420,000 active; AID 686979; also: potency is read from the fitted curve at half-maximal effect; nearly all actives have a fitted effect of over 55% in size
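Chicken DT40 Tdp1-/- cells complemented with human TDP1, 400 cells/well, exposed to compounds plus 20 nM camptothecin for at least 48 h at 37 C; viability read as ATP content by CellTiter-Glo luminescence.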
IL-1B inflam inh: inflammasome signaling inhibition, IL-1 beta readout | THP-1 LPS/ATP IL-1B secretion, AlphaLISA, 16 h; hits give low values | activity change, % at 57.5 µM | 4.7% of 360,000 active; in the data active = activity change below about -50%; inconclusive = mostly about -30% to -49%
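THP-1 cells pretreated 1 hr with compounds (up to 57.5 uM final), then stimulated with LPS (250 ng/mL final) plus ATP (1.25 mM final); secreted IL-1B measured by AlphaLISA after 16 hr, decreased signal indicating inhibition.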
HT1080 IDH1KD tx: toxicity to HT-1080 IDH1 knockdown cells (counter line) | 2% of 360,000 active | HT-1080 IDH1 knockdown viability, ATP luminescence, 48 h | Potency, µM (top dose mostly 46.1 µM), inactives show top-dose activity, negative = toxicity, usual class: cytotoxic | AID 686971;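 also: potency is read from the fitted curve at half-maximal effect; 0% = DMSO wells and -100% = cell-free medium wells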
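Cytotoxicity counter-line: IDH1KD HT-1080, 48 h, CellTiter-Glo. Curves classed by r2, magnitude and activity.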
HT1080-NT tox: kills 2HG-producing HT-1080-NT fibrosarcoma cells; HT-1080-NT fibrosarcoma viability, CellTiter-Glo ATP luminescence, 48 h; Potency, µM (top dose mostly 46.1 µM), for inactives: at the highest dose activity, negative = less viability, usual class: cytotoxic; 1.6% of 360,000 active; AID 686970;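 also: NT is the 2HG producing partner of a matched IDH1 knockdown line; potency is read from the fitted curve at half-maximal effect; 0% = DMSO-treated cells and -100% = media-only wells without cells; nearly all actives have a fitted effect of over 55% in size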
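Read-out is CellTiter-Glo luminescence after 10 minutes at room temperature, following 48 hours' compound treatment of HT-1080-NT cells (750 cells/well, RPMI, 5% FBS, 37 degrees C).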
DT40 TDP1 no CPT: qHTS for Inhibitors of human tyrosyl-DNA phosphodiesterase 1 (TDP1): qHTS in cells in absence of CPT. DT40 Tdp1-/- hTDP1 cells, no CPT, ATP luminescence, 48 h. Potency, µM (doses to about 46.2 µM), inactives show at the top dose activity change, negative = growth inhibition, actives largely listed as inhibitors. 15% of 420,000 active; also: potency is read from the fitted curve at half-maximal effect; nearly all actives have a fitted effect of over 55% in size
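Camptothecin absent (DMSO only). Human TDP1-complemented DT40 knockout cells, 400 cells/well, 37 °C for minimum 48 hr; ATP measured via CellTiter-Glo, 30 min dark incubation, luminescence.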
12-LOX inh: blocks human arachidonate 12S-lipoxygenase; 1.1% of 580,000 active; purified 12hLO, xylenol orange hydroperoxide absorbance; P18054; AID 1671190; Potency, µM (series often up to 108 µM), inactives show at the highest dose activity change, negative = inhibition, hits mostly inhibitors; also: potency is read from the fitted curve at half-maximal effect
Target sequence (P18054 whole entry, looked up): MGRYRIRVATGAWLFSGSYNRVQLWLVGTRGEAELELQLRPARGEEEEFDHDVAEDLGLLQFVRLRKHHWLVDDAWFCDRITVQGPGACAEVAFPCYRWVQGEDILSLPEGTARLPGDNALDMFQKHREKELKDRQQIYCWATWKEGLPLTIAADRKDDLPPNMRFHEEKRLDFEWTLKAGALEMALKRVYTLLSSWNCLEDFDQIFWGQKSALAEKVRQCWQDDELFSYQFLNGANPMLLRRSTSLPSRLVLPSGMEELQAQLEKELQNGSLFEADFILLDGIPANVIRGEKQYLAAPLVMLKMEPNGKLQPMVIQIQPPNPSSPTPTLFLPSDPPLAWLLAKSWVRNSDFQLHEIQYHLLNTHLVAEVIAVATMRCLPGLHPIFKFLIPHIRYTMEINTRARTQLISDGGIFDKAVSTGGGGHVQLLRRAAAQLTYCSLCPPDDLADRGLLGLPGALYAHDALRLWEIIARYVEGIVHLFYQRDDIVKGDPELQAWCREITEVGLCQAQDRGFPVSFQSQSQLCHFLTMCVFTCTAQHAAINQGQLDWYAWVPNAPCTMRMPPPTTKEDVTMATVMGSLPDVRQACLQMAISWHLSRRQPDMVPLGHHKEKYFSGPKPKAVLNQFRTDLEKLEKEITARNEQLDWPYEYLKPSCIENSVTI
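Hydroperoxide product was detected by ferrous iron/xylenol orange as the 573 to 405 nm absorbance ratio. Arachidonic acid at 40 uM (final) was turned over for 30 min at room temperature by 150 nM human 12hLO, pH 7.0 Hepes buffer, after 15 min compound preincubation.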
Active calls of the source: *; [ ] = remark or other dose. The sample as a whole holds a higher share of hits than the screen did. Unless noted, calls follow the shape of the dose curve; as a rule, active = well fitted curve in the direction sought with a large enough effect; inconclusive = small, poorly fitted or top-dose-only effect, or another doubt; inactive = no such curve, though single readings can be large; an effect the other way counts as inactive or inconclusive. Unless noted, % is scaled to controls: 0 for no effect and ±100 for the full control effect.

What do the screens show for `COc1cc(OC)c(OC)cc1/C=N/NC(=S)NCC1CCCO1` (stereo unspecified)?
TDP1 cell CPT: 7.3µM*; IL-1B inflam inh: -8; HT1080 IDH1KD tx: inconclusive; HT1080-NT tox: inconclusive; DT40 TDP1 no CPT: inconclusive; 12-LOX inh: -15%

How did Cc1cc(Cl)ccc1OCCCc1n[nH]c(=S)n1Cc1ccco1 do in these assays?
12-LOX inh: 18µM*

How did O=C(Nc1ccc(Cc2ccncc2)cc1)c1cccc([N+](=O)[O-])c1 do in these assays?
TDP1 cell CPT: inconclusive; IL-1B inflam inh: -15; HT1080 IDH1KD tx: -15%; HT1080-NT tox: 0%; DT40 TDP1 no CPT: inconclusive; 12-LOX inh: -13%

Results for O=C(NCC1CN(Cc2ccccc2)CCO1)C1CCC1 (stereo unspecified) ?
12-LOX inh: 2%

How did Oc1ccc(Cl)cc1C=Nc1ccc(Cl)c(C(F)(F)F)c1 do in these assays?
12-LOX inh: -8%

Results for COc1ccccc1-c1ccc2ncnc(N3CCN(C)CC3)c2c1 ?
TDP1 cell CPT: 9.2µM*; DT40 TDP1 no CPT: 7.3µM*; 12-LOX inh: -14%

How did CCCSc1ccc2nc(-c3ccccc3)cn2c1 do in these assays?
TDP1 cell CPT: 18µM*; IL-1B inflam inh: -4; HT1080 IDH1KD tx: 12µM*; HT1080-NT tox: 12µM*; DT40 TDP1 no CPT: 16µM*; 12-LOX inh: inconclusive

What do the screens show for `CSc1ccc(/C=C/C(=O)c2ccc(N(C)C)cc2)cc1`?
12-LOX inh: -11%

Results for O=C1NC2(CCCN(C(=O)c3cccnc3)C2)Oc2ccccc21 (stereo unspecified) ?
12-LOX inh: 34%[176 µM]

How did O=C(Nc1ccc(C(=O)N2CCOCC2)cc1)c1cc(-c2cccnc2)nc2ccc(Cl)cc12 do in these assays?
TDP1 cell CPT: 1.8µM*; IL-1B inflam inh: inconclusive; HT1080 IDH1KD tx: -20%; HT1080-NT tox: -7%; DT40 TDP1 no CPT: 2.1µM*; 12-LOX inh: -11%

Results for Cc1oc2c(c1C(=O)NCc1cccnc1)CN(Cc1ccc(F)cc1)CC2 ?
12-LOX inh: 9%

How did COC(=O)C1=C(C)N(Cc2ccccc2)C(=S)N[C@H]1c1ccc(Br)cc1 do in these assays?
TDP1 cell CPT: inconclusive; IL-1B inflam inh: -15; HT1080 IDH1KD tx: -19%; HT1080-NT tox: -7%; DT40 TDP1 no CPT: -18%; 12-LOX inh: 45µM*

How did C=CCn1c(SCC(=O)/C(C#N)=C(\C)N)nc2sc(CC)cc2c1=O do in these assays?
TDP1 cell CPT: 21µM*; IL-1B inflam inh: inconclusive; HT1080 IDH1KD tx: -17%; HT1080-NT tox: -2%; DT40 TDP1 no CPT: 21µM*; 12-LOX inh: inconclusive

Results for Nc1c(C(=O)NCc2ccc(Cl)cc2)sc2nc(-c3ccc(F)cc3)ccc12 ?
TDP1 cell CPT: 18µM*; DT40 TDP1 no CPT: 21µM*; 12-LOX inh: -23%

How did Cc1ccc2c(C)nc(Nc3nc(CSc4nc5ccccc5[nH]4)cc(=O)[nH]3)nc2c1 do in these assays?
TDP1 cell CPT: 12µM*; IL-1B inflam inh: -86*; HT1080 IDH1KD tx: 11µM*; HT1080-NT tox: 18µM*; DT40 TDP1 no CPT: 12µM*; 12-LOX inh: 4%
